# Measured values from PubChem BioAssay (NCI).
# “And” between values parts separate entries of the source, which are not always exact repeats. Identical values can stand only once. This is part of a sample that, as a whole, favours compounds with a hit. Of some 83,000 tested, about 20% had one in any assay.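 Activity criterion: percent growth below 10, measured after cells in 96-well plates were exposed to a single compound concentration for 48 hours.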 The source made the active and inactive calls.
# Test system: HL-60(TB) leukemia
# Test: NCI-60 one-dose screen, 48 h (100 = growth as untreated, 0 = no growth, -100 = all killed)
# Details: 10 µM unless noted
row,SMILES,growth
1,Cc1ccc(NC(=O)c2ccc(CN3CCN(C)CC3)cc2)cc1Nc1nccc(-c2cccnc2)n1,107% (inactive) and 89.8% (inactive)
2,O=C(CSc1nnc2n1S(=O)(=O)c1ccccc1N2c1ccccc1)Nc1nc2ccc(F)cc2s1,106% (inactive)
3,CCCCCCCC12Cc3ccccc3C1=Nc1c(c3ccccc3n1C)C2=O (stereo not given),91.4% (inactive)
4,Oc1ccc(CN2CCC(N3CCCCC3)CC2)c2cccnc12,28.2% (inactive)
5,O=C(Nc1ccc(Br)cc1F)c1cc(Cl)ccc1O,-42.4% (active)
6,COc1ccc(/C=C2\N=C3SC=C(N)N3C2=O)cc1,-40% (active)
7,COc1ccc(-c2nn(-c3ccccc3)cc2/C=C2\SC(=O)NC2=O)cc1,88.2% (inactive)
8,COc1cc(OC)c2c(c1)c1nc3cc(C)c(C)cc3nc1n2CCN(C)C,103% (inactive)
9,COc1ccc(OC)c(/C=C2\COc3ccc(O)cc3C2=O)c1,82.2% (inactive)
10,COc1cccc2c1nc1cccc(OC)c1[n+]2[O-],0.0729% (active)
